# Bioassay records from PubChem.
# TDP43 rescue: inhibitors of TDP-43 toxicity in yeast | AID 652104 | Potency, µM (top dose mostly 46.1 µM), usual class: activators | TDP-43 expressing yeast growth rescue, BacTiter-Glo, 24 h | 410,000 tested, 1.8% active; further: nearly all actives have a fitted effect of over 50% in size
#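 Yeast expressing TDP-43 (pregrown in raffinose, seeded at OD600=0.02 in galactose medium) exposed to compounds 24 hr at 30 deg C. Growth read by BacTiter-Glo luminescence; rescue of toxicity appears as increased signal.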
# FUS yeast rescue: rescues growth of FUS-expressing yeast. S. cerevisiae FUS-expressing, growth rescue, OD600, 24 h. Potency, µM (series often up to 76.6 µM), actives largely listed as activators. 390,000 tested, 0.24% active. AID 1347120; further: nearly all actives have a fitted effect of over 55% in size
#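 Steps: raffinose overnight preculture; dilution to OD 0.005 in 2% galactose minimal medium; compound addition (concentration series); 24hr at 30C, 99% humidity; absorbance read at 600 nm.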
# aSyn rescue: inhibitors of alpha-synuclein toxicity in yeast; Yeast expressing alpha-synuclein, growth rescue, BacTiter-Glo, 24 h; AID 652106; Potency, µM (titrated, usually from 46.1 µM), hits mostly activators; 370,000 tested, 0.14% active; further: nearly all actives have a fitted effect of over 65% in size
#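 Screening used galactose-induced yeast with toxic alpha-synuclein levels, exposed to compound for 24 hr at 30 deg C. Cell growth, read with BacTiter-Glo luminescence, gave the measured signal.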
# Abeta yeast res: compounds reversing amyloid beta toxicity in yeast | yeast expressing A-beta42, growth rescue, OD600, 48 h; response scale: 0% DMSO, 100% iron-clioquinol control | 410,000 tested, 0.063% active | Potency, µM (titrated, usually from 46.1 µM), hits mostly activators; further: nearly all actives have a fitted effect of over 55% in size
#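 Growth rescue measured by 600 nm absorbance after 48 h yeast culture at 30 C with compound. Values normalized between DMSO and an equimolar ferric chloride plus clioquinol control.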
# A number is an active result; - = inactive; ? = inconclusive; . = not tested or not shown; [ ] = remark or other dose. Rows were chosen to be rich in hits. Some 2.1% of all compounds tested hit in one or more screens of this group. The call rests on the fitted dose curve; in most records, active means well fitted curve in the direction sought with a large enough effect; inconclusive means small, poorly fitted or top-dose-only effect, or another doubt; inactive means no such curve, though single readings can be large; an effect the other way counts as inactive or inconclusive.
SMILES,TDP43 rescue,FUS yeast rescue,aSyn rescue,Abeta yeast res
O=C(NNC(=O)c1cc(Cl)ccc1O)c1ccc(NS(=O)(=O)c2cccs2)cc1,-,-,-,-
Cc1ccc(C(=O)OCc2cc(=O)n3ccsc3n2)s1,-,-,-,-
c1ccc(-c2nc(-n3ccnc3)nc(-n3ccnc3)n2)cc1,?,-,.,-
Cc1ccc(N/N=C(\C#N)C(=N)N2CCOCC2)cc1,-[9.22 µM],-,-,-
CCOC(=O)C1CCN(c2ncnc3c2[nH]c2cccc(OC)c23)CC1,-,22µM,-,-
O=C(O)c1ccc(N/N=C2/CCSc3ccc(F)cc32)cc1,10µM,-,-,-
Cc1ccc(C)c(OCc2nc3ccc(S(=O)(=O)Nc4c(C)n(C)n(-c5ccccc5)c4=O)cc3[nH]2)c1,-[0.397 µM],35µM,-,-
CC1(c2nnc(-c3ccc(Cl)cc3)o2)CC(c2c(Cl)cccc2Cl)=NO1 (stereo unspecified),-,-,-,-
CC(C)(C)OC(=O)N1CCC(N[C@@H](Cc2c[nH]c3ccccc23)C(=O)NCCc2c[nH]c3ccccc23)(C(=O)NC2CCCCC2)CC1,.,20µM,.,.
Cc1nnc(SCC(=O)Nc2cc(C(C)(C)C)nn2-c2ccccc2)s1,-,.,-,-
CCN(CC)c1ccc(/C=N/NC(=O)Cc2nnc(NC(=O)Nc3ccccc3)s2)cc1,-,18µM,-,-
CCOc1ccc(OCc2ccc(C(=O)N3CCOCC3)cc2)cc1,-,-,.,-
Cc1ccc2c(CC(=O)NNC(=O)c3ccccc3O)coc2c1,-,35µM,-,-
COc1cc(C(O)c2nc(-c3ccccc3)cs2)ccc1F (stereo unspecified),-,-,?,-
CC(=O)Oc1cc2c(c3ccccc13)CCC2=O,?,-,-,-
CC(C)c1ccc(NC(=O)COC(=O)[C@@H]2CCCN2C(=O)c2cccs2)cc1,35µM,?,-,-
CC(C)(CC(=O)O)Cc1nc(-c2ccc(Cl)cc2)no1,31.6µM,-,-,-
COc1cc(OC)cc(C(=O)OCC(=O)c2cc(C)n(CC3CCCO3)c2C)c1 (stereo unspecified),-,-,-,-
OC[C@@H]1CC[C@@H](Cc2ccc(-c3ccccc3)cc2)O1,11µM,-,18µM,-
CC(=O)Oc1ccc(/C=C2\C=C(c3ccc(C)cc3)OC2=O)cc1,-,-,-,-
CCn1c(C)c(C)c2cc(C(=O)N3CCCC3)ccc21,-,-,-,-
O=C(OCCOc1cccc(Cl)c1)c1ccc2ncsc2c1,14.1µM,-,-,-
Cc1cc(Cl)ccc1OCC(=O)NNC(=O)C1CCN(c2ncnc3sc(C)c(C)c23)CC1,22µM,?,-,-
COc1cc(-c2nn3c(C4CCCCC4)nnc3s2)cc(OC)c1OC,-,-,-,-
COc1ccc(Nc2cccccc2=O)cc1,11.2µM,-,-,-
SMILES,TDP43 rescue,FUS yeast rescue,aSyn rescue,Abeta yeast res
O=C1CC(c2ccco2)Sc2ccccc2N1 (stereo unspecified),-,-,-,-
O=C(OCc1nc2ccsc2c(=O)[nH]1)c1ccc(Cl)s1,18µM,-,-,-
c1ccc(-c2nc(NC3CC3)nc(-n3ccnc3)n2)cc1,5µM,-,-,-
COc1ccc(OCC(=O)Nc2ccccc2N2CCCCC2)cc1,11µM,-,-,-
O=C(COc1cccc(Cl)c1)N1CCC(c2nc3ccccc3o2)CC1,28µM,-,.,-
COC(=O)[C@@]12C[C@@H](CC(=O)NCCC(C)C)C(=O)N(Cc3cccc4ccccc34)C1=CCC(C)(C)C2,-,14µM,-,-
Cc1cccc(NC(=O)c2ccc(N3CCCCC3)c([N+](=O)[O-])c2)n1,3.5µM,.,-,-
S=C(c1ccc(-c2cc(Cl)ccc2Cl)o1)N1CCCCC1,-,.,-,-
CCOc1cc(-c2nc3ccccc3s2)ccc1O,13µM,-,-,-
Cc1nc2ccn(Cc3ccccc3)c(=O)c2cc1C(=O)NCc1ccccc1F,-,-,.,-
Cc1ccc(NC(=O)CCSc2nnnn2-c2ccc3c(c2)OCO3)cc1C,18µM,-,-,-
Cc1ccc2nc(N(Cc3cccnc3)C(=O)CCc3ccccc3)sc2c1,?,-,.,-
Cc1ccc(Cn2c(C(=O)O)c(CNCc3ccccc3Cl)c3ccc(C)cc32)cc1,-,-,.,-
Cn1c2ccccc2c(=O)c2ccc(F)cc21,-,-,14µM,-
CN(/N=C/c1cc(Br)cc(Br)c1O)c1cccc(C(F)(F)F)n1,?,-,8.9µM,-
O=C(O)CC(CC(=O)O)c1ccc2c(c1)OCO2,.,.,-,.
Cc1cccnc1Nc1nc(-c2ccccc2)cs1,16µM,-,-,-
Cc1ccc(C)c(N2CCN(C(=O)CN3CCSc4ccccc43)CC2)c1,25µM,-,?,?
CC[C@H](C)[C@H]1O[C@]2(CC[C@@H]1C)C[C@@H]1C[C@@H](CC=C(C)[C@@H](O[C@H]3C[C@H](OC)[C@@H](O[C@H]4C[C@H](OC)[C@@H](O)[C@H](C)O4)[C@H](C)O3)[C@@H](C)C=CC=C3CO[C@@H]4[C@H](O)C(C)=C[C@@H](C(=O)O1)[C@]34O)O2,-,7.08µM,-,-
Cc1ccc(-c2nn(-c3ccccc3)cc2C=C2C(=O)CC(C)(C)CC2=O)cc1,-,-,-,-
CCOc1ccc2nc(SCC(=O)NCc3ccco3)sc2c1,14µM,-,-,-
CC(=O)Oc1[nH]c(=O)c2cccc3c2c1CCC3,28µM,-,-,-
Cc1ccccc1N1CCN(C(=O)C2CCC(=O)N(C3CCCC3)C2)CC1 (stereo unspecified),-,-,-,-
CC(C)(C)c1ccc(/C=N/NC(=S)NCc2ccccc2)cc1,-,-,-,-
COc1ccc(C2(c3ccc(OC)cc3)NC(=O)N(CC(=O)NC3(C#N)CCCCC3)C2=O)cc1,-,14.1µM,-[1.84 µM],-
SMILES,TDP43 rescue,FUS yeast rescue,aSyn rescue,Abeta yeast res
Cc1ccc(-c2nnn(CC(=O)N(CC3CCCO3)C(C(=O)NC3CCCC3)c3ccc(F)cc3)n2)o1 (stereo unspecified),-,-,-,-
Cn1cc(S(=O)(=O)N2CCOCC2)cc1C(=O)Nc1cccc(C#N)c1,-,-,.,-
Cn1c(=O)c(-c2ccccc2[N+](=O)[O-])c(Cl)c2ccccc21,16µM,-,-,-
CCOC(=O)/C=C(\C)Sc1cc(O)c2ccccc2c1O,-,-,-,-
Cc1ccccc1Nc1c(-c2ccc(Br)cc2O)nc2sccn12,-,-,.,-
COc1cccc(CNc2ccccc2O)c1OCc1ccccc1F,-,20µM,-,-
